From PubChem BioAssay (EPA / NIEHS)
Records with an inconclusive call do not appear. Activity calls are given as the source filed them. How the source made its calls: active means hit-call score of the fitted dose curve at least 0.9, where 1 is the maximum; inconclusive means response in the unintended direction; inactive means score below 0.9.

Biological target: human Matrix Metalloproteinase-9 (MMP9), MMP9 (gene 4318) (UniProt P14780)
Test: NVS_ENZ_hMMP9: NovaScreen (NVS) Enzymatic Assay for human Matrix Metalloproteinase-9 (MMP9) (AID 2283190);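 further: cell-free recombinant MMP9 protease activity read by fluorescent substrate signal; active means inhibition seen as loss of fluorescence signal versus DMSO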
Method in brief: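 Inhibition was scored as loss of fluorescence signal against DMSO controls. The recombinant protease was exposed to chemicals for 1 hour before reading; initial testing used 25 uM in duplicate.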

Chain of human Matrix Metalloproteinase-9 (MMP9), MMP9 (gene 4318) (P14780 whole entry, looked up): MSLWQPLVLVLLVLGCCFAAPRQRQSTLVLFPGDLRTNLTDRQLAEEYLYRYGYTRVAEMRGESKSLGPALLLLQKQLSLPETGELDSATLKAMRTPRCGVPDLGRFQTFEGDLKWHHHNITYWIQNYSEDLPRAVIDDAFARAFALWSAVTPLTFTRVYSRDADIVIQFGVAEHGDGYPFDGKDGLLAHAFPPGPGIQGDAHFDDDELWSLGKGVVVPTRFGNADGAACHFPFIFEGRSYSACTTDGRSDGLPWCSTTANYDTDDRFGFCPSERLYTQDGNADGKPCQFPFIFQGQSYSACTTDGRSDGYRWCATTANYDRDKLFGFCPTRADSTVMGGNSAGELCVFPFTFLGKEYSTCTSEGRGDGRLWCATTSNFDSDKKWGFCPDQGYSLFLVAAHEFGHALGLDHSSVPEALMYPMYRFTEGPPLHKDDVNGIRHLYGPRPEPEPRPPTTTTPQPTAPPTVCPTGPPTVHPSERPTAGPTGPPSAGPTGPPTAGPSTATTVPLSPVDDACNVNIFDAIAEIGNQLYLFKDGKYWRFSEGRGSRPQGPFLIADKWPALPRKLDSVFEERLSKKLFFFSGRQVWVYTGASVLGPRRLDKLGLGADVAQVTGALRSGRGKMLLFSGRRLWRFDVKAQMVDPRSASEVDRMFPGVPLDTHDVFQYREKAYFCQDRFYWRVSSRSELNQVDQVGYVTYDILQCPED

| Structure (SMILES) | AC50 | outcome |
| --- | --- | --- |
| S=C(NC1CCCCC1)NC1CCCCC1 | 6.33 µM (active) |  |
| c1ccc2c(c1)ccc1cc3c(ccc4ccccc43)cc12 | 4.46 µM (active) |  |
| CCCCCCCCCCCCCCCC[N+](C)(C)CC |  | inactive |
| C/C=C\C/C=C/CCCCCCCCOC(C)=O | 13.7 µM (active) |  |
| CNC(=S)N(C)C | 1.04 µM (active) |  |
| CCC(C)C=O (centres undefined) | 8.8 µM (active) |  |

Biological target: human Phosphodiesterase 10 (PDE10), PDE10A (gene 10846) (UniProt Q9Y233)
Sequence (Q9Y233 whole entry, looked up): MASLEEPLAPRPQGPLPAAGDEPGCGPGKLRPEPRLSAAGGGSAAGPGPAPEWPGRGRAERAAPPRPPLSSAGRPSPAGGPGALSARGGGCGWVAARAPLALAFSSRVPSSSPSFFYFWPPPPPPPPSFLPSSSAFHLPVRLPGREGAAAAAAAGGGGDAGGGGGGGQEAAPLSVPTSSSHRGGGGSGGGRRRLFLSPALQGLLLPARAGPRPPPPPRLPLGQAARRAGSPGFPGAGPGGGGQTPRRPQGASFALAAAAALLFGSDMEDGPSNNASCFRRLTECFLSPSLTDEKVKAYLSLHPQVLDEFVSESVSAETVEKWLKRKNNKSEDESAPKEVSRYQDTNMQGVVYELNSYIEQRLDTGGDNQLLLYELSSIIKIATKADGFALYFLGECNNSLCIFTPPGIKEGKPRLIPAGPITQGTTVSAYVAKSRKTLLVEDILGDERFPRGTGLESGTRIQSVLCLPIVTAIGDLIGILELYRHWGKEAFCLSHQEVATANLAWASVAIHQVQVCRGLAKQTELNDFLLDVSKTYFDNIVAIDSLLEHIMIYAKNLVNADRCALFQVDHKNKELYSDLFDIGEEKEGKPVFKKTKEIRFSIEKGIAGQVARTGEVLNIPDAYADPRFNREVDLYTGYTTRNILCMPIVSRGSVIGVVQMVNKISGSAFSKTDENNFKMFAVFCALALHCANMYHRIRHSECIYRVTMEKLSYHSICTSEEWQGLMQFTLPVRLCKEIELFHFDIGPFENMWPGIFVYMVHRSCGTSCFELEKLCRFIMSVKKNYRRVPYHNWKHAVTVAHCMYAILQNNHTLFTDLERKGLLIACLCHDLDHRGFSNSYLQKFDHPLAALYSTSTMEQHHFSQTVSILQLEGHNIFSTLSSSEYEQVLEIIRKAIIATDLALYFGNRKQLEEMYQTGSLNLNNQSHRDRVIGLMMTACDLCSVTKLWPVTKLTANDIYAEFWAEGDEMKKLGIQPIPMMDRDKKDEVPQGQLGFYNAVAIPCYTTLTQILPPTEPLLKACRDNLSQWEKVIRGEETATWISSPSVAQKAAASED
Test: NVS_ENZ_hPDE10: NovaScreen (NVS) Enzymatic Assay for human Phosphodiesterase 10 (PDE10) (AID 2283195)
Method in brief: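 PDE10A, cell-free; 1 h incubation; fluorescence intensity + electrophoretic mobility shift separating substrate/product; DMSO = baseline; 25 uM duplicate primary, CRC up to 50 uM.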

| Structure (SMILES) | outcome | AC50 |
| --- | --- | --- |
| O=Nc1ccc(O)cc1 | inactive |  |
| CC(C)(c1cc(Br)c(OCCO)c(Br)c1)c1cc(Br)c(OCCO)c(Br)c1 |  | 20.2 µM (active) |
| Cc1ccc(N)c([N+](=O)[O-])c1 |  | 25 µM (active) |
| CCCCCCCCCCCCCCCC[N+](C)(C)CC | inactive |  |
| C=C(C)CCO |  | 38.2 µM (active) |
| CCCCCCCCCCc1ccccc1 | inactive |  |
| C=C(C)C(=O)OCC(C)C | inactive |  |
| CCC(C)C=O (centres undefined) |  | 16.2 µM (active) |
